We go through ten compounds from PubChem BioAssay (NCI).

About 79,000 compounds went through this panel and 15% of them were active in at least one assay; those are over-represented in the sample as a whole. A number with no mark means an inactive call. The source made the active and inactive calls. Cut-off read from the data, not from the text of the source: active = growth inhibition above about 70%; inactive = the rest.

A short description of assay [1]: NCI Yeast Anticancer Drug Screen. Data for the rad50 strain (AID 155).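 Note: 0% = growth of vehicle-only cultures of the same strain.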 As to conditions: S. cerevisiae rad50 strain growth inhibition, stronger effect = higher value. The gist of the method:
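Genetically altered yeast (DNA repair pathway); compound treatment; growth inhibition vs vehicle ctrl.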

A short description of assay [2]: NCI Yeast Anticancer Drug Screen. Data for the mec2-1 strain (AID 157). As to conditions: S. cerevisiae mec2-1 strain, stronger effect = higher value. An outline of the steps:
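Cells of the genetically defined mec2-1 yeast strain are incubated with test compound. Inhibition of growth is calculated against vehicle-treated controls.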

Assay [3] in a line: NCI Yeast Anticancer Drug Screen. Data for the sgs1 mgt1 strain (AID 161).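 Note: 0% = growth of cultures given vehicle only.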 The conditions noted are these: S. cerevisiae sgs1 mgt1 strain, stronger effect = higher value. An outline of the steps:
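Inhibition of yeast growth, normalised to vehicle-treated controls, is reported for a strain bearing genetic alterations in DNA damage repair.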

A short description of assay [4]: NCI Yeast Anticancer Drug Screen. Data for the cln2 rad14 strain (AID 165).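 Note: 0% = growth equal to vehicle treated cultures.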 The conditions noted are these: S. cerevisiae cln2 rad14 strain, stronger effect = higher value. The gist of the method:
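The screen exposed genetically defined yeast (cln2 rad14) to test compounds and scored growth inhibition relative to vehicle-treated controls.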

Assay [5] is described as follows: NCI Yeast Anticancer Drug Screen. Data for the bub3 strain (AID 167). The conditions noted are these: S. cerevisiae bub3 mutant strain, stronger effect = higher value. An outline of the steps:
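Yeast carrying a defined mutation is treated with each compound, and growth is compared with that of vehicle-exposed cells to give inhibition.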

Assay [6] in a line: NCI Yeast Anticancer Drug Screen. Data for the mlh1 rad18 strain (AID 175). As to conditions: S. cerevisiae mlh1 rad18 strain growth inhibition, stronger effect = higher value. An outline of the steps: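 Compound-treated yeast growth, normalised to vehicle controls. Strain bears defined DNA repair mutations.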
Where [7] appears, read: at 5.0 µM (retest, dose inferred, filed as 0.5).
[8] abbreviates: at 50.0 µM (retest, dose inferred, filed as 5.0).

Take `CC(C)/C=N/N(CCOC(=O)Nc1ccccc1)C(=O)Nc1ccccc1`: the growth inhibition in assay [1] (setting [7]) is 8%; in assay [1] (setting [8]) it was -6%; in assay [1] (at 50.0 µM), -3.85%; in assay [2] (setting [7]) it was -6%; in assay [2] (setting [8]) it was -12%; in assay [2] (at 50.0 µM) it was 14.3%. The growth inhibition is -1% in assay [3] (setting [7]); -6% in assay [3] (setting [8]); -12.7% in assay [3] (at 50.0 µM); -5% in assay [4] (setting [7]); -1% in assay [4] (setting [8]); 82.2% (active) in assay [4] (at 50.0 µM). The growth inhibition in assay [5] (setting [7]) was -7%; in assay [5] (setting [8]) it was -9%; in assay [5] (at 50.0 µM), 16.1%; in assay [6] (setting [7]), -3%; in assay [6] (setting [8]), -5%; in assay [6] (at 50.0 µM), 6.9%.

Turning to `OC(CNc1ccnc2cc(Cl)ccc12)CNc1ccnc2cc(Cl)ccc12`, the growth inhibition in assay [1] (setting [7]) is -2%; in assay [1] (setting [8]) it was 34%; in assay [1] (at 50.0 µM), 40%; in assay [2] (setting [7]) it was 0%; in assay [2] (setting [8]) it was 31%; in assay [2] (at 50.0 µM), 23.1%. Also, the growth inhibition in assay [3] (setting [7]) is 0%; in assay [3] (setting [8]), 46%; in assay [3] (at 50.0 µM), 15.6%; in assay [4] (setting [7]) it was -4%; in assay [4] (setting [8]) it was 46%; in assay [4] (at 50.0 µM), -21.2%. In addition, the growth inhibition was -2% in assay [5] (setting [7]); 41% in assay [5] (setting [8]); 2.8% in assay [5] (at 50.0 µM); 2% in assay [6] (setting [7]); 60% in assay [6] (setting [8]); 85.7% (active) in assay [6] (at 50.0 µM).

Turning to `CC(C)c1ccc(/C=C2\CSCC3=C2NC(=S)NC3c2ccc(C(C)C)cc2)cc1` (stereo not given), the growth inhibition in assay [1] (setting [7]) was -6%; in assay [1] (setting [8]), 83% (active); in assay [1] (at 50.0 µM) it was 98.3% (active); in assay [2] (setting [7]), -17%; in assay [2] (setting [8]), 92% (active); in assay [2] (at 50.0 µM), 98.7% (active). Moreover, the growth inhibition is -13% in assay [3] (setting [7]); 87% (active) in assay [3] (setting [8]); 98.9% (active) in assay [3] (at 50.0 µM); -3% in assay [4] (setting [7]); 83% (active) in assay [4] (setting [8]); 98.6% (active) in assay [4] (at 50.0 µM). Besides, the growth inhibition in assay [5] (setting [7]) is -13%; in assay [5] (setting [8]), 95% (active); in assay [5] (at 50.0 µM) it was 98.7% (active); in assay [6] (setting [7]) it was -4%; in assay [6] (setting [8]), 94% (active); in assay [6] (at 50.0 µM), 98.4% (active).

With `COc1ccc2c(c1OC)C(C(Cl)(Cl)Cl)N1CCc3cc4c(cc3C1=C2)OCO4` (stereo not given), the growth inhibition is 15% in assay [1] (setting [7]); 54% in assay [1] (setting [8]); 67.2% in assay [1] (at 50.0 µM); 7% in assay [2] (setting [7]); 71% (active) in assay [2] (setting [8]); 74.5% (active) in assay [2] (at 50.0 µM). The growth inhibition in assay [3] (setting [7]) was 7%; in assay [3] (setting [8]), 72% (active); in assay [3] (at 50.0 µM) it was 78.4% (active); in assay [4] (setting [7]) it was 33%; in assay [4] (setting [8]) it was 80% (active); in assay [4] (at 50.0 µM), 80% (active). Further, the growth inhibition in assay [5] (setting [7]) is 20%; in assay [5] (setting [8]) it was 86% (active); in assay [5] (at 50.0 µM), 80.8% (active); in assay [6] (setting [7]), 11%; in assay [6] (setting [8]), 66%; in assay [6] (at 50.0 µM) it was 62.1%.

Turning to `O=c1cccccc1[O-].O=c1cccccc1[O-].O=c1cccccc1[O-].[Sm+3]`, the growth inhibition in assay [1] (setting [7]) is 33%; in assay [1] (setting [8]) it was 33%; in assay [1] (at 50.0 µM) it was 91.7% (active); in assay [2] (setting [7]) it was 19%; in assay [2] (setting [8]), 19%; in assay [2] (at 50.0 µM) it was 92.5% (active). For the same compound, the growth inhibition is 21% in assay [3] (setting [7]); 21% in assay [3] (setting [8]); 90.5% (active) in assay [3] (at 50.0 µM); 17% in assay [4] (setting [7]); 17% in assay [4] (setting [8]); 90.2% (active) in assay [4] (at 50.0 µM). The growth inhibition in assay [5] (setting [7]) was 11%; in assay [5] (setting [8]) it was 11%; in assay [5] (at 50.0 µM) it was 93% (active); in assay [6] (setting [7]) it was 14%; in assay [6] (setting [8]), 14%; in assay [6] (at 50.0 µM), 90.4% (active).

In the case of `CCN(CC)C(=O)C1(OC(C)=O)CCCCC1`, the growth inhibition in assay [1] (setting [7]) is 0%; in assay [1] (setting [8]) it was 0%; in assay [1] (at 50.0 µM), -2.4%; in assay [2] (setting [7]), -21%; in assay [2] (setting [8]) it was -1%; in assay [2] (at 50.0 µM), -5.65%. Moreover, the growth inhibition in assay [3] (setting [7]) was 0%; in assay [3] (setting [8]), -2%; in assay [3] (at 50.0 µM), 9.9%; in assay [4] (setting [7]), 3%; in assay [4] (setting [8]), 0%; in assay [4] (at 50.0 µM) it was 36.8%. Further, the growth inhibition in assay [5] (setting [7]) was -6%; in assay [5] (setting [8]), -2%; in assay [5] (at 50.0 µM), 2.1%; in assay [6] (setting [7]) it was 1%; in assay [6] (setting [8]) it was 0%; in assay [6] (at 50.0 µM) it was -80.8%.

Consider `CCOC(=O)c1cnc(SCc2ccc(Cl)cc2Cl)nc1Cl`, for which the growth inhibition in assay [1] (setting [7]) was 1%; in assay [1] (setting [8]), 47%; in assay [1] (at 50.0 µM), 38.4%; in assay [2] (setting [7]), 0%; in assay [2] (setting [8]), 73% (active); in assay [2] (at 50.0 µM), 54.6%. The growth inhibition in assay [3] (setting [7]) is 16%; in assay [3] (setting [8]) it was 66%; in assay [3] (at 50.0 µM), 58.5%; in assay [4] (setting [7]), -3%; in assay [4] (setting [8]) it was 59%; in assay [4] (at 50.0 µM) it was 71.8% (active). In addition, the growth inhibition was 0% in assay [5] (setting [7]); 54% in assay [5] (setting [8]); 25.7% in assay [5] (at 50.0 µM); 0% in assay [6] (setting [7]); 62% in assay [6] (setting [8]); 65% in assay [6] (at 50.0 µM).

With `[Cl][Pt+2]([Cl])([Cl])[Cl].[NH-]CC1(C[NH-])CCCC1`, the growth inhibition is 86% (active) in assay [1] (setting [7]); 99% (active) in assay [1] (setting [8]); 90.2% (active) in assay [1] (at 50.0 µM); 68% in assay [2] (setting [7]); 99% (active) in assay [2] (setting [8]); 90.8% (active) in assay [2] (at 50.0 µM). Further, the growth inhibition is 62% in assay [3] (setting [7]); 86% (active) in assay [3] (setting [8]); 90.3% (active) in assay [3] (at 50.0 µM); 57% in assay [4] (setting [7]); 81% (active) in assay [4] (setting [8]); 86% (active) in assay [4] (at 50.0 µM). Also, the growth inhibition was 61% in assay [5] (setting [7]); 88% (active) in assay [5] (setting [8]); 93% (active) in assay [5] (at 50.0 µM); 56% in assay [6] (setting [7]); 98% (active) in assay [6] (setting [8]); 83.5% (active) in assay [6] (at 50.0 µM).

Consider `CCCN(CCC)CC(O)c1cc(-c2ccccc2)nc2c(Cl)cc(Cl)cc12` (stereo not given), for which the growth inhibition was 3% in assay [1] (setting [7]); 90% (active) in assay [1] (setting [8]); 98.3% (active) in assay [1] (at 50.0 µM); -2% in assay [2] (setting [7]); 100% (active) in assay [2] (setting [8]); 98.2% (active) in assay [2] (at 50.0 µM). Also, the growth inhibition in assay [3] (setting [7]) was 2%; in assay [3] (setting [8]) it was 81% (active); in assay [3] (at 50.0 µM), 98% (active); in assay [4] (setting [7]) it was -5%; in assay [4] (setting [8]), 99% (active); in assay [4] (at 50.0 µM), 97.8% (active). In addition, the growth inhibition was -1% in assay [5] (setting [7]); 99% (active) in assay [5] (setting [8]); 98.2% (active) in assay [5] (at 50.0 µM); -2% in assay [6] (setting [7]); 94% (active) in assay [6] (setting [8]); 92.2% (active) in assay [6] (at 50.0 µM).

As to `O=C1C=CC(=O)N1c1cccc(F)c1`, the growth inhibition was 96% (active) in assay [1] (setting [7]); 99% (active) in assay [1] (setting [8]); 99.7% (active) in assay [1] (at 50.0 µM); 97% (active) in assay [2] (setting [7]); 100% (active) in assay [2] (setting [8]); 99.8% (active) in assay [2] (at 50.0 µM). Besides, the growth inhibition was 93% (active) in assay [3] (setting [7]); 99% (active) in assay [3] (setting [8]); 99.7% (active) in assay [3] (at 50.0 µM); 82% (active) in assay [4] (setting [7]); 99% (active) in assay [4] (setting [8]); 98.8% (active) in assay [4] (at 50.0 µM). The growth inhibition in assay [5] (setting [7]) is 98% (active); in assay [5] (setting [8]) it was 100% (active); in assay [5] (at 50.0 µM), 99.6% (active); in assay [6] (setting [7]) it was 88% (active); in assay [6] (setting [8]), 100% (active); in assay [6] (at 50.0 µM), 99.4% (active).
